Results on 15 compounds are retold here after PubChem BioAssay.

A number with no mark means an inactive call. Activity calls are given as the source filed them.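 The calls were made as follows: active = thallium flux through the channel raised or lowered by more than 3 SD from vehicle-only wells, actives on both sides; inactive = the rest.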

Holding throughout (assay): BK channel mutant inhibitors and activators – cell-based, U2OS BacMam, thallium flux, beta subunits, selectivity assay, profiling panel (AID 1259406);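 also: initial slope of Thallos dye fluorescence rise after thallium is added; log ratio against the mean of 0.3% DMSO vehicle wells on the same plate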
Test [1] relates to F380Y. The conditions noted are these: U2OS BacMam BK variants, at 30 µM.
The test system of test [2] is F380Y/beta1. The conditions noted are these: U2OS BacMam BK variants, at 30 µM.
For test [3], the system named is F380Y/beta2Delta. The conditions noted are these: U2OS BacMam BK variants, at 30 µM.
In test [4] the test system is F380Y/beta4. The following applies: U2OS BacMam BK variants, at 30 µM.
In test [5] the target is Calcium-activated potassium channel subunit alpha-1 (Homo sapiens) + Leucine-rich repeat-containing protein 26 (Homo sapiens) (UniProt Q12791+Q2I0M4). The conditions noted are these: U2OS BacMam BK variants, F380Y/Slo1WT/gamma1, at 30 µM.
For test [6], the system named is R275C. The following applies: U2OS BacMam BK variants, at 30 µM.
Test [7] deals with R275C/beta1. The conditions noted are these: U2OS BacMam BK variants, at 30 µM.
In test [8] the test system is R275C/beta2Delta. The following applies: U2OS BacMam BK variants, at 30 µM.
Test [9] relates to R275C/beta4. The following applies: U2OS BacMam BK variants, at 30 µM.
Test [10] deals with R275C/Slo1WT/beta2. The conditions noted are these: U2OS BacMam BK variants, at 30 µM.

Calcium-activated potassium channel subunit alpha-1 (Homo sapiens) + Leucine-rich repeat-containing protein 26 (Homo sapiens), sequence (Q2I0M4 whole entry, looked up, one chain of several): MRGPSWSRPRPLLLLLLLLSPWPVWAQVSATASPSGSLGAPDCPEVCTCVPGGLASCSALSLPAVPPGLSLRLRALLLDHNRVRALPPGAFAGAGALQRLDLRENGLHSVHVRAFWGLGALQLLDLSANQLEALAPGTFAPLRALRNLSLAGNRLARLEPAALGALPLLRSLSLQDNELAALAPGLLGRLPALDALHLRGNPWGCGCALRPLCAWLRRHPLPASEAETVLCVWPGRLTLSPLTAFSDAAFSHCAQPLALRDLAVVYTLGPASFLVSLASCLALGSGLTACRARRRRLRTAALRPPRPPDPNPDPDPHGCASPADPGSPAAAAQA

In the case of `CN1CCN(S(=O)(=O)c2ccc(CNC(=O)c3ccccc3)s2)CC1`, the log fold change Tl+ flux was -0.0286 in test [1]; -0.0353 in test [2]; -0.0627 in test [3]; -0.0096 in test [4]; -0.0465 in [5]; 0.0435 in [6]. The log fold change Tl+ flux in [7] is 0.0151; in test [8], -0.00195; in test [9], 0.00386; in test [10] it was -0.0258.
As for `O=C1CSC(=S)N1N=Cc1cccnc1`, the log fold change Tl+ flux was 0.0409 in test [1]; 0.00585 in test [2]; 0.0225 in test [3]; 0.0146 in [4]; 0.0179 in test [5]; 0.0256 in [6]. The log fold change Tl+ flux was -0.0433 in [7], 0.0173 in test [8], 0.00843 in test [9] and -0.022 in [10].
`FC(F)(F)c1cc(C=Cc2noc(-c3ccc(CN4CCCC4)cc3)n2)cc(C(F)(F)F)c1`: the log fold change Tl+ flux was -0.0963 in test [1]; 0.0303 in [2]; -0.0239 in [3]; -0.0108 in test [4]; 0.0236 in test [5]; -0.0044 in test [6]. For the same compound, the log fold change Tl+ flux is 0.00631 in test [7], -0.0502 in test [8], -0.00136 in test [9] and -0.00667 in test [10].
`Cc1cc(C(=O)ON=C(N)c2ccc([N+](=O)[O-])o2)no1`: the log fold change Tl+ flux is 0.0152 in test [1]; 0.0208 in test [2]; 0.0122 in test [3]; 0.0216 in test [4]; 0.00414 in [5]; -0.00373 in [6]. In addition, the log fold change Tl+ flux in [7] is 0.00585; in test [8], -0.00874; in test [9], 0.0176; in [10], -0.0342.
`CCOC(=O)c1cnc(C(F)(F)F)nc1NN=Cc1c(Cl)cccc1Cl`: the log fold change Tl+ flux in [1] was -0.0741; in test [2] it was 0.0122; in test [3] it was -0.0116; in test [4], 0.00688; in test [5], -0.0599; in test [6] it was -0.0944 (active). Besides, the log fold change Tl+ flux in [7] was -0.124 (active); in test [8], -0.0798; in test [9] it was -0.0487; in test [10] it was -0.0141.
For the compound `NC(C=Cc1cc(C(F)(F)F)cc(C(F)(F)F)c1)=NOC(=O)c1c(F)cccc1F`, the log fold change Tl+ flux was -0.0565 in test [1]; 0.0127 in test [2]; -0.0278 in test [3]; -0.0864 in test [4]; -0.0341 in test [5]; -0.0159 in test [6]. The log fold change Tl+ flux in test [7] is -0.0569; in test [8] it was -0.0168; in test [9], 0.0381; in [10], 0.0436.
With `COc1ccc(Oc2ccc([N+](=O)[O-])cc2C2=NC(=CN(C)C)C(=O)O2)cc1`, the log fold change Tl+ flux in [1] was -0.0336; in [2] it was -0.0257; in test [3] it was -0.0604; in test [4] it was -0.00321; in test [5], -0.0547; in test [6], -0.0108. In addition, the log fold change Tl+ flux is -0.015 in [7], -0.0321 in test [8], -0.00628 in test [9] and -0.0407 in test [10].
Turning to `CN1c2ccccc2C(C)(C)C12C=Cc1cc(Br)cc([N+](=O)[O-])c1O2` (stereo not given), the log fold change Tl+ flux was 0.0436 in test [1]; 0.162 (active) in test [2]; 0.0613 in [3]; 0.00641 in test [4]; 0.0283 in [5]; 0.00244 in test [6]. Besides, the log fold change Tl+ flux in test [7] is 0.132 (active); in test [8] it was 0.0868 (active); in [9], 0.0424; in test [10], -0.0665.
Consider `N#CC(NCc1ccccc1Cl)=C(C#N)NCc1c(F)cccc1Cl`, for which the log fold change Tl+ flux in test [1] is -0.0652; in test [2], -0.0209; in [3], -0.0204; in [4], -0.171 (active); in [5] it was -0.129 (active); in [6], -0.2 (active). Further, the log fold change Tl+ flux is -0.262 (active) in [7], -0.0733 in [8], -0.185 (active) in test [9] and 0.00197 in test [10].
Regarding `CCOC(=O)c1sc(SC)nc1N`, the log fold change Tl+ flux in test [1] was -0.000489; in test [2], -0.00635; in test [3] it was 0.00305; in test [4] it was 0.00634; in [5], -0.00935; in test [6], 0.0886 (active). Further, the log fold change Tl+ flux is -0.00543 in test [7], -0.0273 in test [8], -0.000536 in test [9] and 0.0235 in [10].
On to `Oc1c(Cl)c(Cl)c(Cl)c2ccccc12`, for which the log fold change Tl+ flux in [1] was 0.503 (active); in test [2] it was 0.627 (active); in test [3] it was 0.473 (active); in test [4] it was 0.484 (active); in [5] it was 0.395 (active); in [6], 0.519 (active). The log fold change Tl+ flux in [7] was 0.527 (active); in test [8], 0.304 (active); in [9] it was 0.702 (active); in test [10], 0.141 (active).
Turning to `Cc1nn(Cc2nnc(-c3cc(C(F)(F)F)cc(C(F)(F)F)c3)o2)c(C)c1Br`, the log fold change Tl+ flux in test [1] was -0.000532; in test [2] it was -0.0352; in test [3] it was -0.0793; in test [4], -0.0305; in test [5] it was -0.0495; in test [6], -0.0117. Besides, the log fold change Tl+ flux in test [7] was -0.0379; in [8], -0.0199; in test [9], 0.00363; in test [10], 0.0313.
For the compound `NC1(C(=O)O)CCSCC1`, the log fold change Tl+ flux in test [1] is -0.0475; in test [2] it was 0.00895; in test [3], -0.0146; in test [4], 0.00194; in [5] it was -0.0223; in test [6] it was -0.0154. Moreover, the log fold change Tl+ flux was -0.0495 in test [7], 0.0435 in test [8], -0.00913 in [9] and -0.00295 in test [10].
In the case of `Cc1cc(Nc2ccc(F)cc2F)nc(SCc2c(Cl)cccc2Cl)n1`, the log fold change Tl+ flux in test [1] is -0.0282; in test [2], -0.0344; in test [3] it was -0.0422; in [4] it was -0.123 (active); in [5], -0.039; in test [6], -0.0547. Also, the log fold change Tl+ flux in test [7] is -0.0316; in [8], -0.000965; in [9] it was -0.0113; in test [10], -0.0702.
`ONC=Nc1nonc1-c1cccnc1`: the log fold change Tl+ flux is 0.00986 in test [1]; -0.0105 in [2]; -0.0403 in [3]; 0.000104 in [4]; -0.0369 in test [5]; -0.0128 in test [6]. Moreover, the log fold change Tl+ flux was 0.016 in test [7], -0.0342 in [8], -0.00156 in test [9] and 0.00719 in test [10].
